Compound activity from PubChem BioAssay.
Hits are enriched below; roughly 6.8% of the tested compounds scored in any of these assays.
C diff HTS – blocks growth of Clostridium difficile | 0.25% of 86,000 active | Clostridium difficile clinical isolate growth, OD600, 24 h; stronger effect = lower value | growth activity, negative = inhibition, % at 16 µg/mL (by protocol);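 active means mean growth activity at or below -80% and every replicate also at or below -80%; inconclusive means mean at or below -80% but some replicate above -80%; inactive means mean growth activity above -80%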;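 further: 0% = DMSO wells and -100% = levofloxacin 16 µg/mL wells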
Pf Dd2 growth – blocks growth of Plasmodium falciparum Dd2 parasites; P. falciparum Dd2 growth, SYBR Green, 72 h; stronger effect = lower value; activity change, % at 10 µM; 2.3% of 94,000 active; AID 1159554; in the data active means activity change below about -80%; inconclusive means no clear call, values can overlap the other calls
T cruzi growth-1 – T. cruzi proliferation inhibition; inhibition, % at 8.34 µM; 5.9% of 77,000 active; T. cruzi beta-gal in NIH3T3, GalScreen luminescence, 90 h;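 active means mean inhibition above about 93%, with at least 55% of replicates each passing it, limit read from the data, passing the limit was not always enough; inconclusive means only one of those two conditions holds; inactive means neither condition holds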
T cruzi growth-2 – blocks T. cruzi growth in NIH3T3 host cells; shares compounds with T cruzi growth-1; inhibition, % at 8.35 µM; T. cruzi beta-gal in NIH3T3, GalScreen luminescence, 90 h; 72% of 5,600 active;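 active means mean replicate inhibition above about 95% and at least 55% of replicates individually reaching it, limit read from the data; inconclusive means only one of the two criteria is met; inactive means neither criterion is met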
T cruzi growth-3 – inhibitors of T. cruzi proliferation; shares compounds with T cruzi growth-1; T. cruzi beta-gal in NIH3T3, GalScreen luminescence, 90 h; inhibition, % at 2.09 µM; 21% of 5,600 active;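 active means mean inhibition above about 95%, with at least 55% of replicates also reaching it, limit read from the data; inconclusive means meets just one of the two conditions; inactive means meets neither condition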;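 further: plate controls were neutral control median for no effect and positive control median for full effect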
NIH3T3 tox – cytotoxicity in mouse NIH/3T3 fibroblasts | NIH/3T3 viability, CellTiter-Glo ATP luminescence, 90 h | shares compounds with T cruzi growth-1 | 14% of 5,600 active | cytotoxicity (signal decrease), % at 8.35 µM | AID 651742;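 active means mean signal decrease across replicates above about 35% based on untreated-well scatter, with enough replicates individually passing, limit read from the data; inconclusive means no rule stated though some were filed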;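 further: 0% = median of neutral control wells and 100% = median of positive control wells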
NIH3T3 tox 2 – kills mouse NIH/3T3 fibroblasts; inhibition, % at 24.9 µM; NIH/3T3 viability, CellTiter-Glo ATP luminescence, 90 h; shares compounds with T cruzi growth-1; 56% of 5,600 active; AID 651744;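 active means mean loss of cell viability signal at or above a set limit, and enough replicates individually reaching it; inconclusive means meets only the mean limit or only the replicate share; inactive means meets neither condition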;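 further: 0% = median of neutral control wells and 100% = median of positive control wells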
Numbers without * were called inactive; ? = inconclusive; . = no result given.

SMILES | C diff HTS | Pf Dd2 growth | T cruzi growth-1 | T cruzi growth-2 | T cruzi growth-3 | NIH3T3 tox | NIH3T3 tox 2
C[C@H](CO)N1C[C@H](C)[C@@H](CN(C)S(=O)(=O)c2ccccc2)Oc2ncc(-c3cccc(C(=O)N(C)C)c3)cc2C1=O | -0.8 | -47.4 | . | . | . | . | .
CCS(=O)(=O)N1CCCCN2[C@@H](CO)[C@H](c3ccc(C#Cc4ccccc4OC)cc3)[C@@H]2C1 | 60.1 | -14.6 | 114.2* | 110.4* | 94.8 | 24.8 | 82.6*
COc1ccc(-c2ccccc2[C@@H]2[C@@H](CO)N(C(=O)C3CC3)[C@H]2C#N)cc1 | 2.7 | 10.7 | . | . | . | . | .
Cc1ccc(S(=O)(=O)N(C)C[C@H]2OCCCC[C@H](C)Oc3ccc(NC(=O)NC(C)C)cc3C(=O)N([C@@H](C)CO)C[C@H]2C)cc1 | -4.4 | -62.7 | 10.4 | . | . | . | .
Cn1cnc(S(=O)(=O)N2CC[C@@H]3[C@H]2c2cc(-c4ccccc4)ccc2N[C@@H]3CO)c1 | -24.3 | 0.4 | ? | 110.5* | ? | -22.2 | 6.3
CC(C)NC(=O)N1[C@@H](CO)[C@@H](c2ccccc2)C12CN(Cc1ccc(Cl)cc1)C2 | 0.1 | -68.9 | . | . | . | . | .
COc1ccc2c3c(n(C)c2c1)[C@H](CO)N(C(=O)C1CCOCC1)CC31CCN(Cc2cccc(F)c2)CC1 | 8.5 | -20.2 | . | . | . | . | .
C/C=C/c1ccc2c(c1)O[C@@H](CN(C)S(=O)(=O)c1ccc(C)cc1)[C@@H](C)CN([C@H](C)CO)S2(=O)=O | 0.9 | -15.6 | 113.6* | 99.7* | 80.6 | 31.7 | 67.3*
C[C@@H]1CN([C@@H](C)CO)C(=O)c2cc(C#CCc3ccccc3)cnc2O[C@@H]1CN(C)C(=O)C1CCC1 | 0.6 | -49.7 | 22.8 | . | . | . | .
C[C@@H]1CN([C@H](C)CO)S(=O)(=O)c2ccc(C#CCN(C)C)cc2O[C@H]1CN(C)Cc1ccncc1 | 1.5 | -36.2 | 101.2* | 107.4* | 105.1* | 45.4* | 57.8*
COc1ccccc1-c1ccc([C@H]2[C@@H](CO)N(C(=O)C3CCC3)[C@H]2C#N)cc1 | 6.4 | 30.1 | 98.7* | 29.7 | -26.2 | 12.1 | -6.0
CN1CCN(C(=O)C2=C[C@H](C3CC3)C[C@H](OCCCCO)O2)CC1 | -4.2 | . | . | . | . | . | .
CCCc1cn(CC[C@@H]2CC[C@@H](NS(=O)(=O)c3ccccc3Cl)[C@H](CO)O2)nn1 | -3.0 | -9.3 | 41.3 | . | . | . | .
O=S(=O)(c1ccc(F)cc1)N1CC[C@@H]2[C@@H](CO)Nc3ccc(C#Cc4cccc(F)c4)cc3[C@@H]21 | 36.0 | -10.4 | . | . | . | . | .
C[C@@H]1CN([C@H](C)CO)C(=O)c2cc(NC(=O)Nc3ccc4c(c3)OCO4)ccc2O[C@@H](C)CCCCO[C@@H]1CN(C)C(=O)Cc1ccccc1 | 11.4 | -68.1 | 28.3 | . | . | . | .
C[C@@H]1CCCCO[C@@H](CN(C)S(=O)(=O)c2ccc(F)cc2)[C@H](C)CN([C@@H](C)CO)C(=O)c2cc(NC(=O)Nc3ccc(F)cc3)ccc2O1 | -0.4 | -44.5 | 98.4* | 104.9* | 50.7 | 0.4 | -5.3
CCCNC(=O)Nc1ccc2c(c1)C(=O)N(C)C[C@@H](OC)[C@@H](C)CN(Cc1ccccc1)[C@H](C)CO2 | . | . | 48.9 | . | . | . | .
O=C(c1ccncc1)N1CCCCN2[C@H](C1)[C@@H](c1ccc(C#Cc3ccccn3)cc1)[C@@H]2CO | 1.2 | 15.2 | 107.7* | 105.2* | 13.0 | 2.7 | 4.7
C[C@@H]1CN([C@H](C)CO)C(=O)c2cc(C#CC3CC3)cnc2O[C@H]1CN(C)C(=O)Nc1ccccc1 | . | -20.9 | 4.2 | . | . | . | .
C[C@H](CO)N1C[C@H](C)[C@H](CN(C)C(=O)Nc2ccccc2)Oc2ncc(/C=C/c3ccccc3)cc2C1=O | -1.6 | -69.1 | 97.4* | 97.8* | 64.9 | 36.5* | 90.5*
CC=Cc1ccc2n(c1=O)C[C@@H]1[C@@H](CO)[C@H](C(=O)NCCc3ccncc3)N(CCC(F)(F)F)[C@H]21 (mixture of isomers) | 1.1 | 1.8 | 108.3* | -48.8 | -39.1 | -30.2 | 4.9
Cc1ccccc1S(=O)(=O)N1CC[C@@H]2[C@@H](CO)N(C)c3ccc(-c4ccc(F)cc4)cc3[C@@H]21 | 61.9 | 12.9 | 87.6 | . | . | . | .
COc1ccc(-c2ccccc2[C@H]2[C@@H](CO)N(C(=O)C3CCCCC3)[C@H]2C#N)cc1 | -4.1 | 9.6 | . | . | . | . | .
